Assay results as given in PubChem BioAssay AID640 (Columbia University Molecular Screening Center, 2007).
Screen size: about 96,000 compounds; about 200 (0.21%) were called active.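 Rule for the calls: active = inhibition at 2 µM at or above a set limit, the screen mean plus 3 SD (cut at about 24% in these data); inactive = the rest.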 This excerpt belongs to a sample that is enriched for actives.

These compounds were tested against Tyrosine-protein phosphatase non-receptor type 22 (Homo sapiens) (UniProt Q9Y2R2) (assay: blockers of human LYP enzyme activity – biochemical, DiFMUP fluorescence, 2 µM, primary screen (AID 640;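 note: 0% = DMSO with enzyme and 100% = enzyme fully blocked by orthovanadate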)). Conditions: recombinant LYP catalytic domain, at 2 µM, hits give high values.
Tyrosine-protein phosphatase non-receptor type 22 (Homo sapiens), sequence (Q9Y2R2 whole entry, looked up, the tested form may be a part): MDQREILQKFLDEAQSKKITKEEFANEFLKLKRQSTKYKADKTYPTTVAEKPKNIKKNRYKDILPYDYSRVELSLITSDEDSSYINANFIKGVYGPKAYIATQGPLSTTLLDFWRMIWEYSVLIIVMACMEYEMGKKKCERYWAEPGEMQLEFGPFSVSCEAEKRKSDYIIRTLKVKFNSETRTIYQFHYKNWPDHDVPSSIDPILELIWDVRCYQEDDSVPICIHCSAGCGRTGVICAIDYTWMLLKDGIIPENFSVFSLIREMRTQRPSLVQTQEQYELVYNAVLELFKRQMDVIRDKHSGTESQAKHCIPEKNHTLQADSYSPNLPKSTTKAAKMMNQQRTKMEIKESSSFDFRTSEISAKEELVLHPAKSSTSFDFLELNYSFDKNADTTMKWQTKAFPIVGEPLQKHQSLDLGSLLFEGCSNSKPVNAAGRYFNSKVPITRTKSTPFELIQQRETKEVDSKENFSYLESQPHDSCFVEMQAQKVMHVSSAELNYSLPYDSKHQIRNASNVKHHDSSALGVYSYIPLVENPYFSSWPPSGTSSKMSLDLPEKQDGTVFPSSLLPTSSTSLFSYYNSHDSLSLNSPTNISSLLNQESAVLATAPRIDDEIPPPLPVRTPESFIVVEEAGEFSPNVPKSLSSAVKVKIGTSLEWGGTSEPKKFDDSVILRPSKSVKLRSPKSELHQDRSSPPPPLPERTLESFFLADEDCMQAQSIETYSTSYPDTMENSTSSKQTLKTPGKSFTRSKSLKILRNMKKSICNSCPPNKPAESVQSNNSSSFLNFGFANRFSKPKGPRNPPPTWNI

Compound | inhibition
Fc1ccccc1COc1ccccc1CNCc1ccncc1 | 4.4% (inactive)
Cc1ccc(Cl)cc1NC(=O)COC(=O)C1CCCCC1 | -5.7% (inactive)
CCC(C)NC(=O)CSC1=Nc2ccccc2C2=NC(CCC(=O)NCc3ccco3)C(=O)N12 (stereo not given) | 6.7% (inactive)
O=C(CSc1nc2ccccc2o1)N1c2ccccc2Sc2ccc(Cl)cc21 | 4.8% (inactive)
CCCCNC(=O)C1(c2ccc(OC)cc2)CCOCC1 | 6.4% (inactive)
CCOC(=O)NNC(=O)c1ccc(Cl)cc1 | -7.6% (inactive)
O=C(CNC(=O)OCc1ccccc1)Oc1cc2oc(=O)cc(-c3ccccc3)c2cc1Cl | 7.8% (inactive)
Cc1cc(Cl)c(S(=O)(=O)N(C)C)cc1OCC(N)=O | -3.7% (inactive)
Cc1sc2nc(SCC(N)=O)n(C)c(=O)c2c1C | -1% (inactive)
Clc1ccc(C2=CSC3=Nc4cccc5cccc(c45)N23)cc1 | 13.9% (inactive)
CCn1nc(C)c(NC(=O)/C=C/c2ccc(OC)c(COc3ccc(Br)cc3)c2)c1C | 13.3% (inactive)
CC1=NN(C(C)C)C(=O)C1 | 1.5% (inactive)
Cc1cc2c(cc1C)N(C(=O)CN1C(=O)c3ccccc3C1=O)C(C)(C)c1ssc(=S)c1-2 | 2.3% (inactive)
Cc1ccc(OCC(=O)N/N=C/c2ccncc2)cc1 | 10.7% (inactive)
c1ccc(-c2nccc(-c3ccc(-n4cnc5ccccc54)cc3)n2)nc1 | 39.8% (active)
CCOc1c2ccc(C(=O)NC3CCCc4ccccc43)cc2nn1CC (stereo not given) | -7.5% (inactive)
O=C(/C=C/NNC(=O)c1cccc(Br)c1)c1ccccc1 | 5.3% (inactive)
CCSc1nnc(NC(=O)c2ccc(C)cc2)s1 | -2.4% (inactive)
Cc1cc(S(=O)(=O)NC2CCCCC2)ccc1OCC(=O)NCc1cccnc1 | -9.7% (inactive)
Cn1c(=O)c2c(nc(N3CCOCC3)n2CCNC2=NCCC2)n(C)c1=O | -6.1% (inactive)
COc1ccc(Nc2cc(=O)oc3ccccc23)cc1 | 5% (inactive)
CCOc1ccc(N=C2NC(=O)S/C2=C\c2ccc(O)cc2)cc1 | -3.4% (inactive)
CCNc1nc(NC(C)C)nc(OCCOC(=O)c2ccccc2)n1 | -0.4% (inactive)
Cc1noc(COc2ccccc2OCc2onc(C)c2Cl)c1Cl | -6.2% (inactive)
COc1ccc(Br)cc1CN1CCN(C(=O)c2cccc(OC)c2OC)CC1 | 0.1% (inactive)

Compound | inhibition
Cc1cc(/C=C2/SC(=O)N(CC(=O)OC(C)C)C2=O)c(C)n1C | 9.2% (inactive)
O=C(c1cccc2ccccc12)N1CCN(c2ccccc2F)CC1 | -10.2% (inactive)
c1ccc(CC2CCN(c3nc4ccccc4n4cnnc34)CC2)cc1 | 7.3% (inactive)
CC(C)(C)c1ccc(C(=O)NCC(=O)OCN2C(=O)c3ccccc3C2=O)cc1 | -8.4% (inactive)
CN(C)c1nc(N)nc(CSc2ccccn2)n1 | -6.7% (inactive)
Cc1nc2cc(NC(=O)NCc3ccccc3)ccc2o1 | -5.6% (inactive)
O=C(/C=C/c1ccccc1)N/C(=C/c1ccccc1)C(=O)Nc1ccccc1O | 10% (inactive)
Cc1cc2nc(SCCN3CCOCC3)[nH]c2cc1C | -1% (inactive)
CCCCN1C(=O)/C(=C2/C=CC=CN2C)SC1=S | -5.6% (inactive)
CCSc1nc(-c2ccc(OC)cc2)cc(-c2ccc(OC)cc2)c1C#N | -15.9% (inactive)
CCCCNCc1ccc(SC)cc1 | -8.8% (inactive)
COc1ccc(OCC(=O)NN2Cc3ccccc3C2=N)cc1 | 8.2% (inactive)
C=CCOC(=O)C1=C(C)NC(SCC(=O)OCC)=C(C#N)C1c1ccc(C)cc1 (stereo not given) | -1.5% (inactive)
Cc1ccc(N2CCN(/N=C/c3cccs3)CC2)cc1 | 9.9% (inactive)
C=CCOc1c2ccc(C(=O)N(CC)c3ccc(OC)cc3)cc2nn1C | 1.1% (inactive)
CNc1nc(SC)nc(N(C#N)CC(=O)OC)n1 | -3.4% (inactive)
CC(C)n1c(-c2cccs2)nc2ccccc21 | -3.5% (inactive)
CC(C)C(NC(=O)c1ccc(Cl)cc1)C(=O)O (stereo not given) | 0.8% (inactive)
Cc1cccc(-n2ncc(C#N)c2-n2cccc2)c1 | -13.4% (inactive)
O=C(c1ccc(CN2CCOCC2)cc1)N1CCN(c2ccccc2F)CC1 | -7.2% (inactive)
CC(C)(C)C(=O)Nc1ccc(C(=O)N/N=C/c2ccccc2OC(=O)c2ccc(Cl)cc2Cl)cc1 | 13% (inactive)
CC1CCCCN1S(=O)(=O)c1ccc(C(=O)Nc2nnc(-c3cccs3)o2)cc1 (stereo not given) | 17.2% (inactive)
O=C(Nc1ccccc1C(=O)NCCCn1ccnc1)c1ccc(Cl)cc1Cl | 4.3% (inactive)
CC(=O)c1cnc(SCCN2C(=O)c3ccccc3C2=O)nc1C | -4.7% (inactive)
O=C(/C=C/Sc1ncn[nH]1)c1ccc(Cl)cc1 | -5.9% (inactive)

Compound | inhibition
CCOc1c2ccc(C(=O)NCc3ccc4c(c3)OCO4)cc2nn1C | -4.3% (inactive)
CSc1ccc(/C=N\NC(=O)COc2ccc(Cl)cc2Br)cc1 | 26.5% (active)
CSc1cc(C)n(-c2ccccc2C)c(=S)c1C(C)=O | -1.3% (inactive)
O=C(NCCCCc1ccccc1)C1CC(c2ccc([N+](=O)[O-])cc2)=NO1 (stereo not given) | -3.2% (inactive)
CCNC(=S)N1CCN(C(=O)c2ccco2)CC1 | -9.6% (inactive)
Cc1ccc(CN2CCN(/N=C/c3ccco3)CC2)c(C)c1 | 6.2% (inactive)
CC(C)c1nc(-c2ccccn2)no1 | 4% (inactive)
Cn1cc([N+](=O)[O-])c(C(=O)Nc2ccc3c(c2)OCCO3)n1 | 3.8% (inactive)
O=C(CCCN1C(=O)c2ccccc2C1=O)Oc1ccc(Cl)cc1 | 4.1% (inactive)
Cc1ccc(NC(=O)CSCC(=O)N2CCOCC2)cc1 | -3.1% (inactive)
O=Cc1c(N2CCN(c3cccc(Cl)c3)CC2)nc2ccccn2c1=O | -12.5% (inactive)
Cc1nc2ccccc2n1C(=O)N1CCOCC1 | 1.2% (inactive)
CCOc1cc(C(=O)Nc2c(C)ccc3nsnc23)cc(OCC)c1OCC | -14.9% (inactive)
Cn1nnnc1SCC(=O)Nc1ccccc1C(=O)NC1CC1 | 11.6% (inactive)
Cc1cnc(NC(=O)C2CCCC2)s1 | -5.5% (inactive)
CCOC(=O)C1=C(C)NC(SC)=NC1c1ccccc1 (stereo not given) | -0.6% (inactive)
COc1cccc(NC(=O)CN2CCN(c3nc(-c4cccc(OC)c4)cs3)CC2)c1 | 8.7% (inactive)
c1ccc2c(-c3nn4nnnc4c4ccccc34)cccc2c1 | 11.7% (inactive)
CCOc1cccc(NC(=O)Cn2nc(-c3ccc4c(c3)OCCO4)ccc2=O)c1 | 7.6% (inactive)
CCOC(=O)C1=C(CSc2nnnn2C)N(C)C(=O)NC1c1ccccc1 (stereo not given) | 6.4% (inactive)
C=CCN1C(=O)C(Cc2cccc(Cl)c2)S/C1=N/N=C/c1ccco1 (stereo not given) | 8.9% (inactive)
Cc1ccc(-c2nc3ccccc3[nH]2)cc1NC(=O)c1sc2ccccc2c1Cl | 24.6% (active)
COc1ccc(S(=O)(=O)NCc2ccc(C(=O)N(C)Cc3ccco3)cc2)cc1 | -6% (inactive)
c1ccc(-c2ccnc3nc(-n4cccc4)nn23)cc1 | 9.9% (inactive)
N#CC1=C(N)N(c2ccc(F)cc2)C(=O)C1 | 7% (inactive)

Compound | inhibition
CC(c1ccco1)N(C(=O)Nc1ccccc1)C1CCCCC1 (stereo not given) | -2% (inactive)
O=S(=O)(N/N=C\c1cccn1-c1ccccc1)c1ccc2ccccc2c1 | -4.4% (inactive)
CN1CCCN(S(=O)(=O)c2ccc3c(c2)OCCO3)CC1 | 14.9% (inactive)
Cc1ccc(-n2c(C)cc(/C=N/Nc3ccc([N+](=O)[O-])cn3)c2C)c(C)c1 | 11.5% (inactive)
CC1(C)NC(=O)N(CCCCSc2ccc(Cl)cc2)C1=O | 3.1% (inactive)
O=S(=O)(NN=C1CCCCCCC1)c1ccc(Br)cc1 | 6.1% (inactive)
O=C(Nc1ccon1)c1sc2ccccc2c1Cl | -12.9% (inactive)
Cc1ccc(CN(C(=O)c2sc3ccccc3c2Cl)C2CCS(=O)(=O)C2)cc1 (stereo not given) | 3.5% (inactive)
CCC(=O)NCCc1nc2ccccc2n1CC | -1% (inactive)
CC(C)(C)c1cc(=O)n2c(nc3ccccc32)[nH]1 | 16.2% (inactive)
Cc1ccc2nc(SC(C)C(=O)NCc3ccco3)[nH]c2c1 (stereo not given) | -3.6% (inactive)
CCOC(=O)c1c(C)nc2c(c1C)c(=O)oc1ccccc12 | -31.8% (inactive)
Cc1ccc(OCC(=O)Nc2cccc3c2CCCC3)cc1C | 10% (inactive)
O=C(NCc1ccco1)C1(c2ccc(Cl)cc2)CCCC1 | -8.9% (inactive)
COc1cc(CNCc2cccs2)cc(Br)c1OC | 1.7% (inactive)
COC(=O)CSc1nnc(-c2cccnc2)o1 | 4.2% (inactive)
CCOC(=O)CN(Cc1ccc(OC)c(OC)c1)S(=O)(=O)c1ccc(OC)cc1 | 4.6% (inactive)
COc1ccc(Oc2c(Cl)cnn(-c3ccccc3)c2=O)cc1 | -10.1% (inactive)
Cc1csc2ncc(C(=O)N(Cc3ccccc3)c3ccccn3)c(=O)n12 | -3.8% (inactive)
CCOC(=O)c1c(NC(C)=O)sc2c(O)c(Br)ccc12 | 7.9% (inactive)
COc1ccc2oc(=O)c(C(=O)NCc3ccccn3)cc2c1 | -1.3% (inactive)
CCOc1ccccc1NC(=O)C1CCCN(C(=O)Nc2ccccc2)C1 (stereo not given) | -6% (inactive)
COc1ccc(CCN2C(=O)C3CC=C(C)CC3C2=O)cc1OC (stereo not given) | 3.1% (inactive)
CCN1CCN(C(=O)/C=C\C(=O)O)CC1 | -7% (inactive)
CCC(=O)Oc1cccc(C(=O)Nc2ccc(-c3nnc(-c4ccco4)o3)cc2)c1 | 8.1% (inactive)
